Screening results: PubChem BioAssay, National Center for Advancing Translational Sciences (NCATS)
HCV inh – qHTS Assay for Inhibitors of Hepatitis C Virus (HCV); Huh7.5.1 HCVcc-Cre infection, luciferase reporter, 44 h; Potency, µM (doses to about 41.8 µM), without a hit: at the highest dose activity change, negative = inhibition, usual class: inhibitors; 3.4% of 340,000 active; active means well fitted inhibition curve with a large enough effect; inconclusive means small, poorly fitted or top-dose-only effect, or another doubt; inactive means no such curve, though single readings can be large or run the other way; further: potency means the concentration at half of the fitted maximal effect
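Reporter virus HCVcc-Cre (~0.5 moi) infects cells exposed to compound; seeding density 1,000 cells/well with 4 h settling beforehand. Luminescence, 15 sec read, taken 44 h post-infection following a 15 min RT substrate incubation.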
FMDV inh – High Throughput Screening for Foot and Mouth Disease Virus Antivirals. Potency, µM (titrated, usually from 57.9 µM), for inactives: top-dose activity change, negative = inhibition, usual class: inhibitors. FMDV antiviral cell-based qHTS. 1.2% of 410,000 active. AID 1159524, 2015; calls by dose curve; tested in HEK293T cells; further: read-out not given here; potency means the concentration at half of the fitted maximal effect; nearly all actives have a fitted effect of over 45% in size
Lassa entry inh – qHTS for Inhibitors of binding or entry into cells for Lassa Virus; Lassa virus pseudotype entry inhibition, cell reporter; Potency, µM (titrated, usually from 37.9 µM), for inactives: at the top dose activity change, negative = inhibition, most hits filed as inhibitors; 1.2% of 300,000 active; AID 540256, 2011; calls by dose curve; tested in HEK293 cells; further: potency means the concentration at half of the fitted maximal effect; nearly all actives have a fitted effect of over 50% in size
HCMV inh – qHTS Assay for inhibitors of the human cytomegalovirus (HCMV) | 4.5% of 410,000 active | activity change, negative = inhibition, % at 57.5 µM | HFF cells, HCMV-luciferase reporter, 72 h; hits give low values; in the data active means activity change below about -60%; inconclusive means no clear call, values can overlap the other calls; inactive means above about -39%
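Two compound doses tested in HFFs infected with HCMV-luciferase, MOI 1 PFU/cell, 72 h at 37C. Lysate luminescence read with OneGlo; data normalized against buffer-only and 10uM Salinomycin inhibitor controls.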
MARV entry inh – qHTS for inhibitors of binding or entry into cells for Marburg Virus; Marburg virus pseudotyped entry inhibition, cell reporter; Potency, µM (highest dose often 37.8 µM), inactives show top-dose activity change, negative = inhibition, hits mostly inhibitors; 1.8% of 300,000 active; AID 540276, 2011; calls by dose curve; tested in HEK293 cells; further: potency means the concentration at half of the fitted maximal effect
An asterisk follows results filed as active; ? = inconclusive; / = not tested or not shown; [ ] = another dose, or the depositor's remark. Rows were chosen to be rich in hits. Some 7.9% of all compounds tested hit in one or more screens of this group. On the % scale 0 is the no-effect control and ±100 the full control effect.

SMILES | HCV inh | FMDV inh | Lassa entry inh | HCMV inh | MARV entry inh
CCOC(=O)CCc1ccc(NC(=O)/C=C/c2ccc([N+](=O)[O-])o2)cc1 | ? | 25µM* | 7.1µM* | -15 | ?
O=C(NC(=S)Nc1ccccc1N1CCOCC1)c1cccs1 | -6% | ? | -1% | -72* | ?
CC(C)Oc1ccc(C(=O)Nc2c(C(=O)Nc3cccc(F)c3)oc3ccccc23)cc1 | / | 32% | 15%[46.1 µM] | -13 | 0%[46.1 µM]
Cc1cccc(-n2c3nc(=O)[nH]c(=O)c-3cc3c(Cl)cccc32)c1C | / | ? | -1%[46.1 µM] | -2 | /
Cc1ccccc1NC(=S)N(C)Cc1cn(C)c2ccccc12 | 1% | 7% | -2% | -70* | 7%
COc1ccc(C(=O)N(C)c2ccccc2C(=O)NCCc2ccccc2)cc1 | ? | 14% | 4µM* | -97* | ?
O=C(CCc1nnc2n(Cc3ccc(Cl)cc3)c(=O)c3ccccc3n12)NCCN1CCCC1 | 3.5µM* | 5% | ? | -14 | 10µM*
Cc1ccc(Nc2nc(-c3sc(NC(=O)c4ccc([N+](=O)[O-])cc4)nc3C)cs2)cc1 | / | / | / | / | 0%
COc1ccc(C(=O)NN/C(=N/S(=O)(=O)c2ccc(C)cc2)c2ccccc2)cc1 | 24% | 63% | 8.9µM* | 34 | ?
CCn1c(CNc2ccc(Cl)cc2)nnc1SCCN1CCCCC1 | ? | -19% | -1% | -106* | -28%
O=C(CCN1N=C(c2ccccc2)CCC1=O)NC1CCCCC1 | / | 5% | / | -77* | /
COc1cccc(N2CC(NC(=O)c3ccc(S(=O)(=O)N4CCCC4)cc3)CC2=O)c1 (stereo not drawn) | / | -1% | 5%[46.1 µM] | -3 | /
COc1cc(/C=C2/CCCC(C(=O)C(F)(F)F)=C2O)ccc1O | 6% | -10% | 7% | -14 | 5%[46.1 µM]
CCC(=NC(C)c1ccccc1)c1c(O)n(C)c(=O)n(C)c1=O (stereo not drawn) | 5.6µM* | 13µM* | ? | ? | ?
COc1ccc(NC(=O)/C(C#N)=C/c2cc(C)n(-c3ccc(N4CCOCC4)c([N+](=O)[O-])c3)c2C)cc1 | ? | 4µM* | ? | ? | -15%
O=C(Nc1ccccc1)Nc1cccc(Cl)c1 | ? | 0% | 1% | -20 | -6%
Cc1cc(C)n(/C(=C\N(C)C)C(=O)c2ccc(Cl)cc2)n1 | 13% | 11% | 14%[46.1 µM] | -61* | -2%[46.1 µM]
COc1cc(C2N(c3ccccc3)CCN2c2ccccc2)ccc1OC(C)=O | -11% | -12% | 14% | -63* | 13%[46.1 µM]
Cn1c(C(=O)N2CCCC(C(=O)NCCCSC3CCCCC3)C2)cc2sccc21 (stereo not drawn) | ? | ? | 13µM* | -61* | ?
O=C(NCc1cccs1)c1ccc(CSc2nc3ccncc3n2Cc2ccccc2F)cc1 | / | 23% | / | -26 | ?
N#C/C(=C/c1cn(Cc2ccc(F)cc2)c2ccccc12)C(=O)Nc1cccc(Cl)c1 | / | ? | -9%[46.1 µM] | -23 | /
O=C(Nc1ccccc1)c1ccc2c(c1)CCN2S(=O)(=O)c1ccccc1 | ? | 7% | / | 10 | /
N/C(=N/OCc1cccc([N+](=O)[O-])c1)c1nonc1N | -17% | -19% | 18% | -60* | 2%
Cc1cc(-n2c(C)cc(C(=O)CSc3nncn3C)c2C)no1 | ? | 15% | -7%[46.1 µM] | -24 | 11%[46.1 µM]
O=C(Cc1ccccc1F)Nc1nc(-c2ccc(F)cc2)cs1 | -11% | 33% | 4.5µM* | -14 | ?
SMILES | HCV inh | FMDV inh | Lassa entry inh | HCMV inh | MARV entry inh
COc1cc(OC)cc(C(=O)Nc2ccc(-n3cnnn3)c(C)c2)c1 | 7.1µM* | / | 0% | -4 | 8%
NC(=O)c1c(-c2ccc(Cl)cc2Cl)csc1NC(=O)Cc1ccccc1 | ? | ? | -12% | -65* | ?
COc1ccc(Nc2nc(-c3sc(NC(C)=O)nc3C)cs2)cc1 | / | / | / | / | -2%
CC(C)(C)c1ccc(Oc2ccc(NC(=O)c3ccco3)cn2)cc1 | 7.9µM* | ? | / | -103* | /
Cc1cc(C)cc(NC(=O)CSc2ccc(-c3ccccn3)nn2)c1 | 13µM* | -16% | ? | -1 | 15%
O=C(CSc1nc2ncccc2o1)Nc1cccc(C(F)(F)F)c1 | / | -6% | 18%[46.1 µM] | 56 | /
CCCCN(CCCC)CCNC(=O)c1cn(C)c2ccc(S(=O)(=O)N3CCOCC3)cc2c1=O | / | -16% | -25%[46.1 µM] | -5 | -7%[46.1 µM]
